Outcome and Potency data for 17 compounds are collected here from PubChem BioAssay (Tox21).

Assay [1] is described as follows: qHTS assay to test for compound auto fluorescence at 535 nm (green) in HEK293 cells (AID 720680). For orientation: qHTS replaces the single test concentration by a dilution series.
A short description of assay [2]: qHTS assay to test for compound auto fluorescence at 460 nm (blue) in HEK293 cell free culture (AID 720681). The essentials: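 Blue fluorescence (Ex 405/Em 460 nm, triamterene-equivalent) was read immediately after pin transfer of compound or DMSO into medium (DMEM, 10% FBS) without cells.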
Assay [3] is described as follows: qHTS assay to test for compound auto fluorescence at 590 nm (red) in HEK293 cell free culture (AID 720683). The essentials:
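Red-channel autofluorescence of compounds in culture medium (DMEM, 10% FBS), no cells, measured at 540/590 nm. Rose Bengal sodium is the reference fluorophore for equivalence.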

Assay [4] can be described thus: qHTS assay to test for compound auto fluorescence at 590 nm (red) in HepG2 cell free culture (AID 720684). The procedure, abridged: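 Plate contents were MEM with 10% FBS plus test compound or DMSO, no cells. Fluorescence was recorded with 540 nm excitation and 590 nm emission.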
The nature of assay [5]: qHTS assay to test for compound auto fluorescence at 460 nm (blue) in HepG2 cell free culture (AID 720685). The essentials: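 Compound (23 nL) or DMSO pinned into cell-free MEM with 10% FBS; blue fluorescence read at 405/460 nm excitation/emission, expressed as auto-fluorescence equivalency to triamterene.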
A short description of assay [6]: qHTS assay to test for compound auto fluorescence at 535 nm (green) in HepG2 cell free culture (AID 720686).
Assay [7] can be described thus: qHTS assay to test for compound auto fluorescence at 460 nm (blue) in HepG2 cells (AID 720687). The procedure, abridged: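 Blue-channel autofluorescence (Ex/Em 405/460 nm, triamterene-equivalent) was measured after 1 hr compound exposure at 37 C, 5% CO2. Cells were HepG2, plated overnight at 37 C in MEM plus 10% FBS.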
Assay [8] deals with Glucocorticoid receptor (Homo sapiens) (UniProt P04150). Kind of assay: qHTS assay to identify small molecule agonists of the glucocorticoid receptor (GR) signaling pathway (AID 720691; active = well fitted activation curve with a large enough effect in the signal ratio in the repeat runs, not every such curve was filed as active; the % refers to the signal ratio). The procedure, abridged: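 Agonist mode in a HeLa line carrying a GRE-controlled beta-lactamase reporter. Compounds act for 18 h at 37 C before a 2 h room-temperature FRET substrate step and fluorescence reading.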

For assay [9] the target is unchanged. Description: qHTS assay to identify small molecule antagonists of the glucocorticoid receptor (GR) signaling pathway (AID 720692; active = well fitted inhibition curve with a large enough effect in the signal ratio in the repeat runs, not every such curve was filed as active; the % refers to the signal ratio). The procedure, abridged:
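Cells plated, rested 4 h at 37 C/5% CO2; compounds in DMSO pin-transferred; dexamethasone added to 5 nM final; 18 h at 37 C; B/G FRET substrate added, 2 h room temperature; fluorescence measured.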

Assay [10] in a line: qHTS assay to identify small molecule antagonists of the glucocorticoid receptor (GR) signaling pathway - cell viability counter screen (AID 720693). Also: nearly all actives have a fitted effect of over 55% in size.
Assay [11] in a line: qHTS assay for identifying genotoxic compounds that show differential cytotoxicity against isogenic chicken DT40 cell lines with known DNA damage response pathways - wild type cell line (AID 743012). Also: nearly all actives have a fitted effect of over 60% in size. Also: potency is read from the fitted curve at half-maximal effect. The procedure, abridged:
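Cells (DT40 wild type, 300/well) are treated with DMSO-dissolved compounds after a ~0.5 h pre-incubation and kept 40 h at 37 C/5% CO2. Viability is then measured by CellTiter-Glo luminescence following 30 min at room temperature.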

Assay [12] is described as follows: qHTS assay for identifying genotoxic compounds that show differential cytotoxicity against isogenic chicken DT40 cell lines with known DNA damage response pathways - Rev3 mutant cell line (AID 743014). Also: nearly all actives have a fitted effect of over 55% in size. Also: potency is read from the fitted curve at half-maximal effect.
A short description of assay [13]: qHTS assay for identifying genotoxic compounds that show differential cytotoxicity against isogenic chicken DT40 cell lines with known DNA damage response pathways - Rad54/Ku70 mutant cell line (AID 743015). Also: nearly all actives have a fitted effect of over 60% in size. Also: potency is read from the fitted curve at half-maximal effect.
Assay [14] in a line: qHTS assay to identify small molecule antagonists of the androgen receptor (AR) signaling pathway - cell viability counter screen (AID 743033; also: nearly all actives have a fitted effect of over 45% in size).
In assay [15] the target is Androgen receptor (Homo sapiens) (UniProt P10275). Description: qHTS assay to identify small molecule antagonists of the androgen receptor (AR) signaling pathway (AID 743035; active = well fitted inhibition curve with a large enough effect in the signal ratio in the repeat runs, not every such curve was filed as active; the % refers to the signal ratio). The procedure, abridged:
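Antagonism is scored as loss of R1881-driven beta-lactamase reporter expression in HEK293 cells carrying the reporter under a UAS element, after 16 h co-treatment at 37C and a 2 h room-temperature FRET substrate read.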

Assay [16] shares this target. Description: qHTS assay to identify small molecule agonists of the androgen receptor (AR) signaling pathway using the MDA cell line (AID 743040; also: nearly all actives have a fitted effect of over 20% in size). The procedure, abridged:
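After a 5 h incubation at 37C and 0% CO2, MDA-kb2 reporter cells were dosed with compounds in DMSO and kept 16 h under the same conditions. Luciferase activity was then read as luminescence with ONE-Glo.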

A short description of assay [17]: qHTS assay to identify small molecule antagonists of the androgen receptor (AR) signaling pathway using the MDA cell line - cell viability counter screen (AID 743041; also: nearly all actives have a fitted effect of over 45% in size). The essentials:
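R1881-driven MDA-kb2 AR-luc cells, 3,000/well, were dosed with library compounds for 16 h; cell health came from CellTiter-Fluor fluorescence in the reporter wells.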

Assay [18] deals with Androgen receptor (Homo sapiens) (UniProt P10275). Kind of assay: qHTS assay to identify small molecule antagonists of the androgen receptor (AR) signaling pathway using the MDA cell line (AID 743042; also: nearly all actives have a fitted effect of over 55% in size). The procedure, abridged:
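Antagonist mode: compounds plus R1881 agonist added to MDA-kb2 AR-luc cells, incubated 16 h at 37C. Luciferase reporter luminescence quantified, with multiplexed CellTiter-Fluor readout for cell viability.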

Assay [19] in a line: qHTS assay to test for compound auto fluorescence at 535 nm (green) in HEK293 cell free culture (AID 720682). The procedure, abridged: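 Green-label autofluorescence (485 nm excitation, 535 nm emission) measured on compound added to cell-free culture medium (DMEM, 10% FBS). Output is expressed relative to fluorescein.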
In assay [20] the target is Androgen receptor (Homo sapiens) (UniProt P10275). Description: qHTS assay to identify small molecule agonists of the androgen receptor (AR) signaling pathway (AID 743036; active = well fitted activation curve with a large enough effect in the signal ratio in the repeat runs, with a control signal flat, not every such curve was filed as active; the % refers to the signal ratio). The procedure, abridged:
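AR-UAS-bla HEK293 cells, plated 4 h before dosing, were treated with compound for 16 h at 37C. beta-Lactamase reporter read after 2 h with LiveBLAzer B/G FRET substrate at room temperature.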

Records with an inconclusive call do not appear. Activity calls are given as the source filed them. Unless noted, calls follow the shape of the dose curve; as a rule, active = well fitted curve in the direction sought with a large enough effect in the repeat runs; inconclusive = weak or mixed curves; inactive = no such curve, though single readings can be large; an effect the other way counts as inactive or inconclusive.

Sequence of Androgen receptor (Homo sapiens) (P10275 whole entry, looked up): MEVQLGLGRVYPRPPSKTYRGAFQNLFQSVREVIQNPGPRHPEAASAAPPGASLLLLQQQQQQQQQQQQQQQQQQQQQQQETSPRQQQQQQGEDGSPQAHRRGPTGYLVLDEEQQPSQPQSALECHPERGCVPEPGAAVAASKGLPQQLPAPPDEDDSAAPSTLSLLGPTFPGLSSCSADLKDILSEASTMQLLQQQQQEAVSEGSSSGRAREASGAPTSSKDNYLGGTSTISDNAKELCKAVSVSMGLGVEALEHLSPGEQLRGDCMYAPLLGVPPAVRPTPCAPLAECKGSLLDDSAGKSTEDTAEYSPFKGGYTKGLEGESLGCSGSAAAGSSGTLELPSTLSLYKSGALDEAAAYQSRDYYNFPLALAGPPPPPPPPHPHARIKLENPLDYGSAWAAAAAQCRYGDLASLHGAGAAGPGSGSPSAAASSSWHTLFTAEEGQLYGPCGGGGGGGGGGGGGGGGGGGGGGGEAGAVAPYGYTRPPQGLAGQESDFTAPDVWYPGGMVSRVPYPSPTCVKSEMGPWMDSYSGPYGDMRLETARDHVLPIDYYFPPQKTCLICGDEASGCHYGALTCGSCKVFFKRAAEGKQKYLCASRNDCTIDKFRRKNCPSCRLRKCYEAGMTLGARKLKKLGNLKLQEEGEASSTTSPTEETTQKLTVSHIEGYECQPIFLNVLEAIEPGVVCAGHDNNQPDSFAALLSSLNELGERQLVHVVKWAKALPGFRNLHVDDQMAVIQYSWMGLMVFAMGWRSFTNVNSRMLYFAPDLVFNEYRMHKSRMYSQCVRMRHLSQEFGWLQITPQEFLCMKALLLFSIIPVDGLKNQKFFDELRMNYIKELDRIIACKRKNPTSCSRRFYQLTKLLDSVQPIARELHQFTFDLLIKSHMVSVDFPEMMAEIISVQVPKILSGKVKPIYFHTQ
Sequence of Glucocorticoid receptor (Homo sapiens) (P04150 whole entry, looked up): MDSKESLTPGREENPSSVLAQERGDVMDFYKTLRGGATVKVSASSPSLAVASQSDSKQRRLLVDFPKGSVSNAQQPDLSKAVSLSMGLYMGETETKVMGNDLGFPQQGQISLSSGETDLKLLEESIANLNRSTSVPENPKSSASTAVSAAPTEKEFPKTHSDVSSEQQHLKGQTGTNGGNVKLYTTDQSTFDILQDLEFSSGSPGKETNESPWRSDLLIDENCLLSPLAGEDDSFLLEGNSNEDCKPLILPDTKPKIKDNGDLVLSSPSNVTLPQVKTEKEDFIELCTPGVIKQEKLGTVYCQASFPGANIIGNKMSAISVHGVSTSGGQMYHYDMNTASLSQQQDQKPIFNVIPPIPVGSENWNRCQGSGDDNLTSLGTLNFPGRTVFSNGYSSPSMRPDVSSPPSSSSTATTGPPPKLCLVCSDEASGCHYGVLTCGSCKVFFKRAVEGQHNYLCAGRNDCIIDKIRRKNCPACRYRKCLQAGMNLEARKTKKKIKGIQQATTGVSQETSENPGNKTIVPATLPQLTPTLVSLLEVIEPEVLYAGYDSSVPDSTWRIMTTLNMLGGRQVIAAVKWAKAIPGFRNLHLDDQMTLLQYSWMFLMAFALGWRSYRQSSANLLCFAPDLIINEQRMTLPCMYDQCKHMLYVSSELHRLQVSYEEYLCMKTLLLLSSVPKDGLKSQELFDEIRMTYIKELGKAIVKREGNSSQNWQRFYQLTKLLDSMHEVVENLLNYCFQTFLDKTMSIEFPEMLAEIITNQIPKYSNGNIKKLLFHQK

For the compound `O=C(O)Cc1sc(-c2ccccc2)nc1-c1ccc(Cl)cc1`, the compound was classed as inactive in [1], in assay [3], in assay [4] and in assay [6]. The Potency entry in [2], in assay [5], in [7], in assay [8], in assay [9] and in [10] was “inactive” throughout. Moreover, the Potency entry in [11], in assay [12], in [13], in assay [14], in assay [15] and in [16] was “inactive” in each case. Further, the Potency result in assay [17] and in [18] was “inactive” throughout.
Take `FC(F)(F)C(F)(F)C(F)(F)C(F)(F)C(F)(F)C(F)(F)CCI`: the compound was classed as inactive in assay [1], in [3], in assay [4] and in assay [6]. The Potency entry in assay [2], in [5], in assay [7], in assay [10], in assay [11] and in [12] was “inactive” each time. Besides, the Potency result in [13], in [14] and in assay [17] was “inactive” throughout.
As to `N#Cc1c(F)cccc1F`, the call in assay [1], in assay [3], in assay [4] and in assay [6] was inactive. Also, the Potency result in assay [2], in [5], in assay [7], in [8], in assay [9] and in [10] was “inactive” throughout. In addition, the Potency entry in assay [11], in [12], in assay [13], in assay [14] and in assay [17] was “inactive” in each case.
Take `O=C1CCCCCO1`: the compound was classed as inactive in assay [1], in assay [3], in [4] and in [6]. The Potency result in assay [2], in [5], in assay [7], in assay [8], in assay [10] and in [11] was “inactive” in each case. In addition, the Potency result in assay [12], in assay [13], in assay [14] and in assay [17] was “inactive” each time.
`CN1CCC(=C2c3ccccc3C=Cc3ccccc32)CC1`: the outcome in assay [1], in assay [3], in assay [4] and in assay [6] was inactive. The Potency entry in [2], in assay [5], in assay [7], in assay [8] and in assay [14] was “inactive” throughout. For the same compound, the results for the Potency in assay [11], in assay [12] and in assay [13] were 7.5 µM (active), 10.6 µM (active) and 13.3 µM (active), respectively.
Take `COc1ccc(OC)c(OC)c1`: the compound was called inactive in assay [1], in [3], in [4] and in assay [6]. The Potency result in assay [2], in assay [5], in assay [7], in assay [8], in [9] and in assay [10] was “inactive” throughout. The Potency entry in [11], in assay [12], in assay [13], in [14] and in assay [17] was “inactive” in each case.
As for `CC(=O)NCCCS(=O)(=O)O`, the compound was called inactive in [1], in [3], in assay [4] and in assay [6]. Besides, the Potency entry in assay [2], in [5], in [7], in [8], in assay [9] and in assay [10] was “inactive” each time. Further, the Potency entry in [11], in assay [12], in assay [13], in assay [14] and in [17] was “inactive” throughout.
In the case of `Nc1cnn([C@@H]2O[C@H](CO)[C@@H](O)[C@H]2O)c(=O)n1`, the result in [1], in [19], in assay [3], in [4] and in assay [6] was inactive. In addition, the Potency entry in [2], in assay [5], in [7], in [14] and in assay [17] was “inactive” each time. Also, the Potency in assay [11] was 27.3 µM (active); in [13], 6.12 µM (active).
For the compound `O=C1[C@H](CC[C@H](O)c2ccc(F)cc2)[C@@H](c2ccc(O)cc2)N1c1ccc(F)cc1`, the call in assay [1], in assay [19], in assay [3], in [4] and in assay [6] was inactive. For the same compound, the Potency entry in [2], in assay [5], in assay [7], in [10], in [14] and in assay [17] was “inactive” each time.
In the case of `CCOc1ccc2[nH]cc(C(=O)NCc3ccccc3)c(=O)c2n1`, the outcome in assay [1], in [3], in assay [4] and in assay [6] was inactive. The Potency entry in assay [2], in [5], in assay [7], in [10] and in assay [17] was “inactive” each time. In addition, the Potency was 43.3 µM (active) in assay [11], 48.6 µM (active) in [12] and 24.3 µM (active) in [13].
For the compound `CCOc1nc2cccc(C(=O)O)c2n1Cc1ccc(-c2ccccc2-c2nn[nH]n2)cc1`, the compound was called inactive in assay [1], in [19], in assay [3], in assay [4], in assay [6] and in [20]. The Potency result in assay [2], in assay [5], in [7], in assay [12], in [14] and in [15] was “inactive” each time. Also, the Potency entry in assay [16], in [17] and in [18] was “inactive” each time. Further, the Potency in [13] is 29.8 µM (active).
`CC(=O)O[C@H]1C[C@@H]2CC[C@@H]3[C@H](CC[C@@]4(C)[C@H]3C[C@H]([N+]3(C)CCCCC3)[C@@H]4OC(C)=O)[C@@]2(C)C[C@@H]1N1CCCCC1`: the call in assay [1], in assay [3], in [4] and in [6] was inactive. Further, the Potency entry in [2], in assay [5], in [7], in assay [10], in assay [11] and in assay [12] was “inactive” throughout. Further, the Potency entry in assay [13], in assay [14] and in assay [17] was “inactive” throughout.
Turning to `CCCCCC(CO)CCC` (configuration not stated), the outcome in [1], in assay [19], in assay [3], in assay [4] and in [6] was inactive. The Potency entry in [2], in assay [5], in assay [7], in assay [10], in [11] and in assay [13] was “inactive” throughout. The Potency result in [14] is “inactive”.
Consider `c1ccc(-c2nc[nH]c2-c2ccccc2)cc1`, for which the compound was called inactive in assay [1], in [19], in assay [3], in assay [4] and in assay [6]. Also, the Potency result in assay [2], in [5], in assay [7], in assay [10] and in assay [17] was “inactive” throughout.
Take `O=C(CCN1CCN2CCCC2C1)N1c2ccccc2Sc2ccc(Cl)cc21` (configuration not stated): the call in assay [1], in assay [3], in assay [4], in assay [6] and in assay [20] was inactive. Besides, the Potency result in [2], in assay [5], in assay [7], in [8], in [9] and in assay [16] was “inactive” throughout. The Potency result in assay [17] and in [18] was “inactive” each time. Further, the results for the Potency in assay [11], in assay [12] and in [13] were 10.6 µM (active), 11.9 µM (active) and 23.7 µM (active), respectively.
On to `NC(N)=N/N=C/c1c(Cl)cccc1Cl`, for which the result in assay [1], in assay [3], in assay [4] and in [6] was inactive. The Potency entry in assay [2], in assay [5], in assay [7], in assay [10] and in assay [16] was “inactive” each time. Further, the Potency in assay [11] was 11.9 µM (active); in assay [12], 23.7 µM (active); in [13], 21.1 µM (active).
`CCCCCc1ccc(N)cc1`: the result in assay [1], in assay [19], in [3], in assay [4] and in [6] was inactive. In addition, the Potency result in [2], in [5], in [7], in assay [10], in [11] and in [14] was “inactive” in each case.
